Screens as filed in PubChem BioAssay.
Only some compounds are listed: those with a hit (about 18% of all), similar ones and a draw of the others.
DT40 TDP1 CPT = DT40-hTDP1 cell growth loss with CPT; chicken DT40 Tdp1-/-;hTDP1 cells + 20 nM CPT, ATP luminescence, 48 h; Potency, µM (highest dose often 46.2 µM), hits mostly inhibitors; 420,000 compounds, 12% hits; AID 686979; further: nearly all actives have a fitted effect of over 55% in size
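Cell growth measured by CellTiter-Glo luminescence after a minimum 48 h, 37 C compound exposure with 20 nM CPT in Tdp1-knockout DT40 cells stably expressing hTDP1, seeded 400/well; qHTS titration format.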
TDP1 cell noCPT = qHTS for Inhibitors of human tyrosyl-DNA phosphodiesterase 1 (TDP1): qHTS in cells in absence of CPT. DT40 Tdp1-/- hTDP1 cells, no CPT, ATP luminescence, 48 h. Potency, µM (series often up to 46.2 µM), most hits filed as inhibitors. 420,000 compounds, 15% hits. AID 686978, 2013; further: nearly all actives have a fitted effect of over 55% in size
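Camptothecin absent (DMSO only). Human TDP1-complemented DT40 knockout cells, 400 cells/well, 37 °C for minimum 48 hr; ATP measured via CellTiter-Glo, 30 min dark incubation, luminescence.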
Six1-Eya2 blk = Six1/Eya2 interaction inhibition; Q15475+O00167; AlphaScreen GST-Six1/His-Eya2 binding, biochemical; hits give low values; AID 651725; activity change, % (no concentration beside the values); 360,000 compounds, 0.56% hits; in the data active means activity change below about -65%; inconclusive means mostly about -30% to -63%
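AlphaScreen luminescence read after one hour at 37 °C in darkness. Pin-transferred compounds met GST-Six1 and His-Eya2 protein (5X stock 250 nM/500 nM) plus glutathione donor and Ni-chelate acceptor beads (5X, 50 ug/mL).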
IL1B secr inh = inflammasome signaling inhibition, IL-1 beta readout; THP-1 LPS/ATP IL-1B secretion, AlphaLISA, 16 h; hits give low values; activity change, % at 57.5 µM; 360,000 compounds, 4.7% hits; AID 743279; in the data active means activity change below about -50%; inconclusive means mostly about -30% to -49%
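Secreted IL-1B measured by AlphaLISA bead assay after 16 h compound exposure of THP-1 cells; compounds (final up to 57.5 uM) added 1 h before LPS (250 ng/mL) and ATP (1.25 mM) stimulation; lower signal means less secretion.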
CtBP-E1A inh = inhibitors of CtBP/E1A interaction | AlphaScreen GST-E1A/His-CtBP binding, 1536-well; hits give low values | activity change, % (concentration not given with the values) | 340,000 compounds, 0.49% hits; in the data active means activity change below about -65%; inconclusive means mostly about -30% to -63%
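Protein mix (5X: 125 nM each GST-E1A, His-CtBP) was incubated with pinned compound 2 h at 37 deg C in dark, in 50 mM Tris pH 8.0 buffer with 300 mM NaCl. Glutathione donor and nickel acceptor beads followed; AlphaScreen signal read after 1 h.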
TDP1 inh = inhibitors of human tyrosyl-DNA phosphodiesterase TDP1; 350,000 compounds, 0.28% hits; recombinant TDP1, AlphaScreen DNA substrate cleavage; Potency, µM (highest dose often 130 µM), most hits filed as inhibitors; AID 485290; further: nearly all actives have a fitted effect of over 40% in size
Target sequence (Q9NUW8 whole entry, looked up): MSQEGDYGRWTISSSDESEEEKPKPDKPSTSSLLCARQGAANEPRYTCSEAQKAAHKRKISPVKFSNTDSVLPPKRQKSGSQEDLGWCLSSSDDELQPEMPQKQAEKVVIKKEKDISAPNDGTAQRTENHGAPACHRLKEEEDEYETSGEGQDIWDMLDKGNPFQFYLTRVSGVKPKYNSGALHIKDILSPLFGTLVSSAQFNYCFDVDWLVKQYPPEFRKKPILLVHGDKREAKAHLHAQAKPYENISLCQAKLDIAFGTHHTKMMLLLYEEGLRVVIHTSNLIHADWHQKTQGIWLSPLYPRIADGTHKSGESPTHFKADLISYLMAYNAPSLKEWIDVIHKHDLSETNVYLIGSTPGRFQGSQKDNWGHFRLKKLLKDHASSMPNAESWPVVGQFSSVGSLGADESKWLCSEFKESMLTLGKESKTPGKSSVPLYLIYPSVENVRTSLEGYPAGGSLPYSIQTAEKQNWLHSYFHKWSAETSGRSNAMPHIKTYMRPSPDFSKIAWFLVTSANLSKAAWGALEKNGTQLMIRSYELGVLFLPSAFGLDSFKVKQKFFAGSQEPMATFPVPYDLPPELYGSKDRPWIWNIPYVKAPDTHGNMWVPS
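Recombinant human Tdp1 (E. coli-expressed, 1 nM final) preincubated with compounds 15 min at room temperature, then 5'-biotin/3'-phosphotyrosine-FITC DNA substrate (15 nM final) added for 5 min. AlphaScreen beads (10 ug/ml final) added 10 min; cleavage lowers signal.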
Each line names hits and unclear results; the compound was inactive in the other large screens; ! = not active in a repeat. Unless noted, the call rests on the fitted dose curve; in most records, active means well fitted curve in the direction sought with a large enough effect; inconclusive means small, poorly fitted or top-dose-only effect, or another doubt; inactive means no such curve, though single readings can be large; an effect the other way counts as inactive or inconclusive.

CN(C)Cc1cc(C(C)(C)C)cc(C(C)(C)C)c1O	DT40 TDP1 CPT inconclusive
CCC(Cc1ccccc1)NC(=O)c1csc2c1CCCCC2 (centres undefined)	DT40 TDP1 CPT 13µM, TDP1 cell noCPT inconclusive (no result: Six1-Eya2 blk, IL1B secr inh, CtBP-E1A inh)
COCCN(C(=O)COC(=O)CNC(=O)c1cccs1)c1c(N)n(Cc2ccccc2)c(=O)[nH]c1=O	none
CCC(OC(=O)C(CC(C)C)NC(=O)c1ccccc1)C(=O)Nc1nnc(C)s1 (centres undefined)	DT40 TDP1 CPT inconclusive, TDP1 cell noCPT 5.8µM
CCN(CC)S(=O)(=O)c1cnccc1N1CCN(c2cccc(Cl)c2)CC1	DT40 TDP1 CPT inconclusive, TDP1 cell noCPT 16.4µM, IL1B secr inh -68.7
COc1ccc(N2C(=O)NC(NS(=O)(=O)c3ccccc3)(C(F)(F)F)C2=O)cc1 (centres undefined)	none
COc1cc(/C=C(\C#N)C(=O)Nc2cccc3ncccc23)ccc1O	none (no result: DT40 TDP1 CPT, TDP1 cell noCPT, Six1-Eya2 blk, IL1B secr inh, CtBP-E1A inh)
COC(=O)C1CCCN1S(=O)(=O)c1ccccc1NC(=O)c1cc(OC)c(OC)c(OC)c1 (centres undefined)	DT40 TDP1 CPT 15µM (no result: TDP1 inh)
O=C(COC(=O)c1cc(Cl)nc(Cl)c1)NC1CCCCCC1	none (no result: CtBP-E1A inh, TDP1 inh)
CCCCCCC(=O)Nc1nc(C)c(-c2csc(Nc3ccc(Cl)cc3)n2)s1	DT40 TDP1 CPT 2.3µM, TDP1 cell noCPT 4.6µM
COc1ccc(C(=O)C2CCCN(C(=O)c3c4c(nn3C)CCCC4)C2)cc1F (centres undefined)	TDP1 cell noCPT inconclusive
COc1ccc(N(C(=O)COc2ccccc2OC)S(=O)(=O)c2ccc(C)cc2)cc1	none
O=C(NCCN1C(=O)S/C(=C\c2ccc(Cl)c(Cl)c2)C1=O)C1COc2ccccc2O1 (centres undefined)	DT40 TDP1 CPT inconclusive, TDP1 cell noCPT inconclusive, IL1B secr inh -56
COc1ccc(Br)cc1/C=N/NS(=O)(=O)c1ccccc1	DT40 TDP1 CPT 18µM, TDP1 cell noCPT 7.3µM (no result: TDP1 inh)
COCc1c(C#N)c(NCc2cc(OC)c(OC)c(OC)c2)nc(C)c1[N+](=O)[O-]	DT40 TDP1 CPT 18µM, TDP1 cell noCPT 21µM
Cc1c(C(=O)Nc2ccc(C(=O)O)cc2)nnn1-c1ccccc1	none (no result: Six1-Eya2 blk, IL1B secr inh, CtBP-E1A inh)
CCn1c(=O)c([N+](=O)[O-])c(N2CCOCC2)c2ccccc21	TDP1 cell noCPT inconclusive
CN1C(=O)/C(=C/c2cccc(Cl)c2)Sc2ccc(C(=O)N3CCCC3)cc21	DT40 TDP1 CPT inconclusive, TDP1 cell noCPT inconclusive (no result: CtBP-E1A inh)
Clc1ccc2c(N/N=C/c3cccnc3)ccnc2c1	DT40 TDP1 CPT inconclusive, TDP1 cell noCPT inconclusive
CC1CCN(CCCCOc2ccc([N+](=O)[O-])cc2)CC1	none
CCC1(c2ccccc2)NC(=O)N(CC#N)C1=O (centres undefined)	none
COc1cc(O)c(CCC(=O)c2cc(OC)c(OC)c(OC)c2)c(OC)c1	DT40 TDP1 CPT 21µM, TDP1 cell noCPT 15µM
Cc1ccc(NC(=S)NCCc2c[nH]c3ccccc23)cc1	DT40 TDP1 CPT inconclusive, TDP1 cell noCPT 23.1µM
COc1ccc(-c2[nH]ncc2N=Nc2cc(C)cc(C)c2)cc1	DT40 TDP1 CPT 0.21µM, TDP1 cell noCPT 10µM, IL1B secr inh -92 (no result: CtBP-E1A inh)
COc1ccc(-c2[nH]ncc2N=Nc2ccccc2)cc1	DT40 TDP1 CPT inconclusive, TDP1 cell noCPT inconclusive, IL1B secr inh -68, CtBP-E1A inh inconclusive
Cc1ccc(F)cc1-c1nc(NCC2CC2)nc2ccsc12	DT40 TDP1 CPT inconclusive, TDP1 cell noCPT inconclusive (no result: TDP1 inh)
Cc1ccc(-c2nc(CS(=O)(=O)CC(=O)NCCCN(Cc3ccccc3)C(C)C)c(C)o2)cc1	DT40 TDP1 CPT inconclusive, TDP1 cell noCPT inconclusive
